Unmarked numbers belong to inactive results. The rule behind the calls is not given here.
Biological target: Pantothenate synthetase (Mycobacterium tuberculosis (strain ATCC 25618 / H37Rv)) (UniProt P9WIL5)
Assay: Coupled enzyme confirmation of inhibitors against recombinant Mtb PanC (AID 375);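 note: 0% = full reaction with vehicle and 100% = no enzyme background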
Details: coupled enzyme assay; at 10 µM, stronger effect = higher value

Sequence of Pantothenate synthetase (Mycobacterium tuberculosis (strain ATCC 25618 / H37Rv)) (P9WIL5 whole entry, looked up): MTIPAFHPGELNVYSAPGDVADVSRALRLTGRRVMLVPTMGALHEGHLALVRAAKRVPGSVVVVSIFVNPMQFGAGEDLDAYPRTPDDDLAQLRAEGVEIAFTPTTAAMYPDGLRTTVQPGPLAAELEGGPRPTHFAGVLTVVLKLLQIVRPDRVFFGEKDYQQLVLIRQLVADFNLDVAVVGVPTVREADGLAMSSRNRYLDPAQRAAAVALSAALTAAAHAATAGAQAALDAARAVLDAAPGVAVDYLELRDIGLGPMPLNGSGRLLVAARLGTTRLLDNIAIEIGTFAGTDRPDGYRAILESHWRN

**Q.** With CC(=O)Nc1ccc(NC(=O)c2ccccc2F)cc1 as the molecule, how does the inhibition read?
**A.** Its inhibition is 0%.

**Q.** Which inhibition does the source give for Cc1cccc2c1N(CC(=O)OC(C)C)C(=O)C2=O here?
**A.** Its inhibition is 0%.

**Q.** With CN(c1ccccc1C(=O)N1CCN(c2cccc(Cl)c2)CC1)S(C)(=O)=O as the molecule, how does the inhibition read?
**A.** The inhibition was 0%.

**Q.** Which inhibition does the source give for Cc1cc(N2CCC3(CC2)OCCO3)n2nc(C)c(-c3ccc(Cl)cc3)c2n1 here?
**A.** Its inhibition is 8%.

**Q.** How did the inhibition turn out when CC(CN1CCCCC1)OC(=O)c1ccc2c(c1)OCO2 (stereo not drawn) was run?
**A.** Its inhibition is 0%.

**Q.** With COCCCNC(=O)CSc1ccc(Cl)cc1 as the molecule, how does the inhibition read?
**A.** The inhibition was 0%.

**Q.** With O=C(COC(=O)c1cnccn1)c1ccc(OC(=O)c2ccccc2)cc1 as the molecule, how does the inhibition read?
**A.** Its inhibition is 0%.

**Q.** How did the inhibition turn out when COC(=O)C1CCN(C(=O)NC(C)(C)C)CC1 was run?
**A.** The inhibition was 6%.

**Q.** How did the inhibition turn out when Cc1nc2ccc(S(=O)(=O)NCC(=O)N3CCc4ccccc4C3)cc2s1 was run?
**A.** The inhibition was 2%.

**Q.** Which inhibition does the source give for COC(=O)C1=C(C)NC2=C(C(=O)CCC2)C1c1coc2ccccc2c1=O (stereo not drawn) here?
**A.** The inhibition was 6%.

**Q.** How did the inhibition turn out when O=C(CC(CC(=O)c1ccccc1)C(=O)O)c1ccccc1 was run?
**A.** Its inhibition is 3%.

**Q.** C=CCc1ccccc1OCC(O)CNC(C)C (stereo not drawn) was tested. Which inhibition did it give?
**A.** Its inhibition is 8%.

**Q.** With CCCCCCC(C)n1[nH]c(=O)c2c(C)cc(=O)[nH]c21 (stereo not drawn) as the molecule, how does the inhibition read?
**A.** The inhibition was 5%.

**Q.** Which inhibition does the source give for CC(C)COc1ccc(C2NC(=O)NC2=O)cc1 (stereo not drawn) here?
**A.** Its inhibition is 0%.

**Q.** How did the inhibition turn out when CCN(CC)C(=O)CSc1nnc(-c2cc(OC)cc(OC)c2)o1 was run?
**A.** The inhibition was 0%.

**Q.** With C=CCNc1nnc(SC2CC(=O)N(c3ccc(OC)cc3)C2=O)s1 (stereo not drawn) as the molecule, how does the inhibition read?
**A.** The inhibition was 0%.

**Q.** For Cc1cc(-c2ccccc2)nc2cc(C(=O)NCCCn3ccnc3)nn12, which inhibition is on record?
**A.** Its inhibition is 7%.

**Q.** For Cn1c(=O)oc2cc(S(=O)(=O)N3CCCC(C(=O)NCC4COc5ccccc5O4)C3)ccc21 (stereo not drawn), which inhibition is on record?
**A.** The inhibition was 0%.
